Source: PubChem BioAssay (NCATS)
Results filed as inconclusive are left out. Calls of active or inactive are those of the source. Calls come from the whole dose curve; as a rule, active = well fitted curve in the direction sought with a large enough effect; inconclusive = small, poorly fitted or top-dose-only effect, or another doubt; inactive = no such curve, though single readings can be large; an effect the other way counts as inactive or inconclusive.

How the values were obtained:
[1] = test system: HEK293; assay: Cytotoxic Profiling of Annotated Libraries Using Quantitative High-Throughput Screening (AID 1296008); conditions: Five cell lines viability, CellTiter-Glo ATP luminescence, 48-72 h; max response: stronger effect = lower value; note: nearly all actives have a fitted effect of over 60% in size; note: potency is the fitted concentration of half-maximal effect; for max response: % is set by controls: 0 for no effect and ±100 for the full control effect
Outline: (§1)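 Cells exposed to compounds for 48 or 72 hr at 37 degrees Celsius. Viability read as ATP-coupled luminescence with CellTiter-Glo after 10 min at room temperature.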

[2] = test system: KB-3-1; assay: as above; conditions: Five cell lines viability, CellTiter-Glo ATP luminescence, 48-72 h; max response: stronger effect = lower value
Outline: as §1

[3] = test system: NIH3T3; assay: as above; conditions: Five cell lines viability, CellTiter-Glo ATP luminescence, 48-72 h; max response: stronger effect = lower value
Outline: as §1

[4] = test system: C33A; assay: Primary qHTS to identify gynecologic anti-cancer compounds using libraries of approved drugs and bioactive compounds (AID 1345084); conditions: Gynecologic cancer cell panel viability, ATPlite luminescence, 48 h; series mostly up to 57.5 µM; note: nearly all actives have a fitted effect of over 55% in size; note: potency is the fitted concentration of half-maximal effect
Outline: (§2)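 Cells, 1,000 per well, plated 16 h, then exposed 48 h at 37 C to compounds. Viability by ATPlite luminescence after 15 min at room temperature.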

[5] = test system: CAOV3; assay: as above; conditions: Gynecologic cancer cell panel viability, ATPlite luminescence, 48 h; series mostly up to 57.5 µM
Outline: as §2

[6] = test system: CASKI; assay: as above; conditions: Gynecologic cancer cell panel viability, ATPlite luminescence, 48 h; series mostly up to 57.5 µM
Outline: as §2

[7] = test system: Es-2; assay: as above; conditions: Gynecologic cancer cell panel viability, ATPlite luminescence, 48 h; series mostly up to 57.5 µM
Outline: as §2

[8] = test system: HeLa; assay: as above; conditions: Gynecologic cancer cell panel viability, ATPlite luminescence, 48 h; series mostly up to 57.5 µM
Outline: as §2

[9] = test system: Hek293T; assay: as above; conditions: Gynecologic cancer cell panel viability, ATPlite luminescence, 48 h, control line for the selectivity index; series mostly up to 57.5 µM
Outline: as §2

[10] = test system: JEG-3; assay: as above; conditions: Gynecologic cancer cell panel viability, ATPlite luminescence, 48 h; series mostly up to 57.5 µM
Outline: as §2

[11] = test system: NIH3T3; assay: qHTS assay to identify novel small-molecules to repurpose for Merkel cell carcinoma treatment (AID 1296009); conditions: MCC and control cell lines, CellTiter-Glo viability, 72 h; at 44.8 µM (top of the series) unless noted; note: nearly all actives have a fitted effect of over 60% in size
Outline: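 Dose-response viability screen; 72 hr exposure at 37 degree celsius; CellTiter-Glo added, 10 min room temperature, luminescence read; RLUs scaled between no-cell and DMSO wells.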

CC1(C)CC[C@]2(C(=O)O[C@@H]3O[C@H](CO)[C@@H](O)[C@H](O)[C@H]3O)CC[C@]3(C)C(=CCC4[C@@]5(C)C[C@@H](O)[C@H](O)[C@](C)(C=O)C5CC[C@]43C)[C@@H]2[C@@H]1O (stereo partly drawn)
inactive: max response [1] -5.81% | outcome [2] | max response [3] 0.296% | Potency [4] | Potency [5] | Potency [6] | Potency [7] | Potency [8] | Potency [9] | Potency [10]

O=S(=O)(NCC1CC1)c1ccc(Nc2nccc(N3CCCc4cc(O)ccc43)n2)cc1
active: Potency [1] 1.64 µM | Potency [2] 14.6 µM | Potency [3] 5.8 µM | Potency [4] 31.6 µM

CC(C)NCC(C(=O)N1CCN(c2ncnc3c2C(C)CC3O)CC1)c1ccc(Cl)cc1 (stereo not drawn)
inactive: max response [2] -24.2% | max response [3] 3.08% | Potency [5] | Potency [6] | Potency [7] | Potency [8]
active: Potency [1] 0.58 µM | Potency [4] 3.98 µM

O=C(O)c1ccc(CN2CCC(CN[C@@H]3C[C@H]3c3ccccc3)CC2)cc1
inactive: max response [1] -15.7% | max response [2] 6.54% | max response [3] -26% | Potency [4] | Potency [5] | Potency [6] | Potency [7] | Potency [8] | Potency [9]

Cc1ccc(S(=O)(=O)Nc2ccccc2N2CCCCC2)s1
active: Potency [1] 18.4 µM
inactive: max response [2] -18.9% | max response [3] 2.48% | Potency [4] | Potency [5] | Potency [6] | Potency [7] | Potency [8] | Potency [9] | Potency [10]

CC1(C)CC2C=C(C(=O)O)C3COC(=O)C(O)(CO)C23C1 (stereo not drawn)
inactive: max response [1] 4.03% | outcome [2] | max response [3] -0.118% | Potency [4] | Potency [5] | Potency [6] | Potency [7] | Potency [8] | Potency [9] | Potency [10]

COc1ccc(C2(O)c3ccccc3NC(=O)C2O)cc1 (stereo not drawn)
inactive: max response [1] -5.12% | outcome [2] | outcome [3] | outcome [11] | Potency [4] | Potency [5] | Potency [6] | Potency [7] | Potency [8] | Potency [9] | Potency [10]

Cc1c2cc(c(C(=O)O)c1C)OC1OC(C(O)C(O)C1O)C(O)C(O)C1OC(O2)C(O)C(O)C1O (stereo not drawn)
inactive: max response [1] -0.813% | outcome [2] | outcome [3] | outcome [11] inactive [at 17.4 µM] | Potency [4] | Potency [5] | Potency [6] | Potency [7] | Potency [8] | Potency [9] | Potency [10]

C/C(=C\CCC(C)CCO)C(=O)O[C@@H]1[C@@H](O)[C@H](OC2OC=C(C(=O)O)C3CCC(C)(O)C23)O[C@H](CO)[C@H]1O (stereo partly drawn)
inactive: max response [1] 0.262% | outcome [2] | max response [3] -17.6% | Potency [4] | Potency [5] | Potency [6] | Potency [7] | Potency [8] | Potency [9] | Potency [10]

Cc1c[nH]c2nccc(Oc3c(F)cc(Nc4cc(Cl)nc(N)n4)cc3F)c12
active: Potency [1] 5.8 µM | Potency [2] 1.46 µM | Potency [3] 10.3 µM | Potency [7] 12.6 µM | Potency [8] 7.94 µM
inactive: Potency [4] | Potency [5] | Potency [6]

O=C(c1cc2c(cc1F)OC(c1ccc(F)cc1)(c1ccc(Cl)cc1Cl)O2)N1CCOCC1 (stereo not drawn)
inactive: max response [3] -3.07% | Potency [4] | Potency [5] | Potency [6] | Potency [7] | Potency [8] | Potency [9] | Potency [10]
active: Potency [1] 11.6 µM | Potency [2] 13 µM

C[C@H](C(=O)NC1CCCC1)N(C(=O)Cn1nnc(-c2ccc3c(c2)OCO3)n1)C1CCCCC1
inactive: max response [1] 2.96% | max response [2] 5.01% | outcome [3] | outcome [11] | Potency [4] | Potency [5] | Potency [6] | Potency [7] | Potency [8] | Potency [9] | Potency [10]

CC(=O)OC[C@@]12C(=O)C[C@@H](C)[C@]3(C[C@@H](c4ccoc4)O[C@H]3OC(C)=O)[C@H]1CCC[C@]21CO1
inactive: max response [1] -5.69% | max response [2] -1.02% | max response [3] 3.02% | Potency [4] | Potency [5] | Potency [6] | Potency [7] | Potency [8] | Potency [9] | Potency [10]

C=C1C(O)C(O)C2(CC3C(C)=CCC4C(C)(CO)CCCC34C)OC2C1O (stereo not drawn)
inactive: max response [1] -13.5% | max response [2] -3.07% | max response [3] -5.46% | Potency [4] | Potency [5] | Potency [6] | Potency [7] | Potency [8] | Potency [9] | Potency [10]

COC(=O)CC1CC(c2ccc(O)cc2)=NO1 (stereo not drawn)
inactive: max response [1] 0.726% | max response [2] -14.5% | max response [3] -0.902% | Potency [4] | Potency [5] | Potency [6] | Potency [7] | Potency [8] | Potency [9] | Potency [10]

Nc1nc2c(ncn2[C@@H]2O[C@H](CO)[C@@H](O)[C@H]2O)c(=O)[nH]1
inactive: max response [1] -9.89% | max response [2] 4.1% | outcome [3] | outcome [11] | Potency [4] | Potency [5] | Potency [6] | Potency [7] | Potency [8] | Potency [9] | Potency [10]
